# CYP2C19 inh: blockers of cytochrome P450 2C19 activity – biochemical, luminescence, ADME assay, primary screen; P33261; CYP2C19 Supersomes, luciferin-H EGE luminescence, 30 min; inhibition, % at 5 µM; hit rate 21% among 96,000; AID 778, 2007;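 active = CYP2C19 inhibition above a set limit at 5 µM in the primary screen, cut at about 50% in these data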;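 also: plate controls were negative control wells for no effect and 2.5 mM tranylcypromine positive control for full effect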
# sEH activator: soluble epoxide hydrolase activators, primary screen, biochemical, human sEH; Bifunctional epoxide hydrolase 2 (Homo sapiens), P34913; purified human sEH enzymatic activity, activator screen; activation, % at 2 µM; hit rate 0.04% among 91,000; in the data active = activation above about 37%
# Target sequence (P34913 whole entry, looked up): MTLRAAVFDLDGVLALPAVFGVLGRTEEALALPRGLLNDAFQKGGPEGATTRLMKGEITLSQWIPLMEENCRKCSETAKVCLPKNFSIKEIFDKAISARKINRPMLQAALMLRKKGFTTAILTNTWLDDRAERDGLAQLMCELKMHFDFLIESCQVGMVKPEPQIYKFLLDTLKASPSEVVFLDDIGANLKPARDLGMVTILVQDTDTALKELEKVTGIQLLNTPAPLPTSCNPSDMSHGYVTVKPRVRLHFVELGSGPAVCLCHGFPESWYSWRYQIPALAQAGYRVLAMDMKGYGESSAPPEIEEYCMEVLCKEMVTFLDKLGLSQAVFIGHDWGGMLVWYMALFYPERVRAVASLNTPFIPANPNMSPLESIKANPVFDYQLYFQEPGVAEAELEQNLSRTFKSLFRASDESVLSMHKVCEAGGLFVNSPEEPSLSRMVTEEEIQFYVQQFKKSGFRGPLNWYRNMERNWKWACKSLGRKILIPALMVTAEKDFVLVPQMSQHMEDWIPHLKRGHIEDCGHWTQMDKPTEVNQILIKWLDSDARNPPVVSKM
# CYP2C9 act: human CYP2C9 activators, primary screen, biochemical, luminescence; activation factor at 5 µM; Cytochrome P450 2C9 (Homo sapiens), P11712; hit rate 1.4% among 96,000; recombinant CYP2C9, luciferin-H conversion; stronger effect = higher value; factor 1 = untreated enzyme, 0 = blocked;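 active = activation factor of 2 or more for CYP2C9 at a 5 µM dose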;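 also: 0 = sulfaphenazole-blocked wells and 1 = vehicle-only wells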
# CYP2C9 inh: blockers of cytochrome P450 2C9 activity – biochemical, luminescence, ADME assay, primary screen; P11712; CYP2C9 Supersomes, luciferin-H conversion; inhibition, % at 5 µM; hit rate 20% among 96,000; AID 777, 2007;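 active = blocking of liver enzyme CYP2C9 beyond about 50% at 5 µM, limit read from the data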
# CYP2C19 activ: human CYP2C19 activators, primary screen, biochemical, luminescence | Cytochrome P450 2C19 (Homo sapiens), P33261 | recombinant CYP2C19, luciferin-H EGE luminescence; stronger effect = higher value; 0 = fully inhibited enzyme, 1 = untreated enzyme | activation factor at 5 µM | 96,000 tested, under 10 active;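 active = activation factor of at least 2 at 5 µM in the primary screen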;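 also: 0 = wells with 2.5 mM tranylcypromine and 1 = vehicle-only wells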
# sEH inhibitor: soluble epoxide hydrolase inhibitors, primary screen, biochemical, human sEH | inhibition, % at 2 µM | hit rate 0.34% among 91,000 | recombinant human sEH enzymatic activity assay; in the data active = inhibition above about 80%
# * marks the source's active call; other numbers are inactive results; . = not tested or not shown. Rows were chosen to be rich in hits. Some 27% of all compounds tested hit in one or more screens of this group.
SMILES,CYP2C19 inh,sEH activator,CYP2C9 act,CYP2C9 inh,CYP2C19 activ,sEH inhibitor
Cc1ccc(OCn2c(=O)sc3ccccc32)cc1,56*,-3,0.6,38,0.4,6
O=C(CSc1nc2ccc(S(=O)(=O)N3CCOCC3)cc2[nH]1)N1CCOCC1,16,-3,0.9,6,0.8,5
COc1ccc(CCn2c(C)cc3c(c2=O)C(c2ccc4c(c2)OCO4)C(C#N)=C(N)O3)cc1OC (configuration not stated),44,.,0.6,44,0.6,.
CCCCC(C)n1[nH]c(=O)cc1N (configuration not stated),-2,11,0.9,7,1,-12
COc1ccc(OC)c(S(=O)(=O)NC(C)(C)C)c1,52*,-5,0.8,20,0.5,7
COc1ccc(Nc2ccc3nnc(-c4ccc(Br)cc4)n3n2)cc1,-15,-6,0.7,34,1.2,7
CC(=O)NC(Cc1ccc(C(C)C)cc1)C(=O)NC1CCN(c2nc(C)cc(C)n2)CC1 (configuration not stated),60*,.,1.4,-35,0.4,.
N#Cc1cccc(NC(=O)Nc2cccs2)c1,42,-20,0.2,84*,0.6,21
CCCCOCCCNC(=O)c1c(-c2ccccc2)noc1C,68*,5,0.5,47,0.3,-6
Cc1cccc(OCC(O)Cn2c(NCc3cccnc3)nc3c2c(=O)[nH]c(=O)n3C)c1 (configuration not stated),4,.,0.7,25,1,.
CC1CCN(S(=O)(=O)c2ccc(NC(=O)CN3CCN(c4ccccc4)CC3)cc2)CC1,-14,-11,1,-2,1.1,9
COc1cc(/C=C(/NC(=O)c2ccccc2Cl)C(=O)O)cc(OC)c1OC,-7,7,1.1,-7,1.1,-7
CCOC(=O)c1c(NC(=O)Cn2nc(C(F)F)cc2C(F)F)sc(C)c1C,28,-9,0.4,65*,0.7,11
Cn1c(=O)c2cc(S(=O)(=O)N3CCOCC3)ccc2n(C)c1=O,-16,-4,1.2,-25,1.2,6
Cc1cc(C)c(Cn2c(=O)n(CCCC(=O)NCc3ccco3)c(=O)c3sccc32)c(C)c1,27,-9,0.4,61*,0.7,7
CCC(C(=O)Nc1cnccn1)c1ccccc1 (configuration not stated),60*,-7,0.8,18,0.4,10
COC(=O)C1=C(N)Oc2cc(C)n(CC3CCCO3)c(=O)c2C1c1ccc(Cl)cc1 (configuration not stated),67*,-6,0.4,57*,0.3,7
CCC1(C)Cc2ccccc2-c2nc(NCCO)[nH]c(=O)c21 (configuration not stated),56*,4,0.3,69*,0.4,-3
COc1ccc2cc(C(c3nnnn3C3CCCC3)N3CCc4ccccc4C3)c(=O)[nH]c2c1 (configuration not stated),26,0,0.5,48,0.7,2
CCOc1ccccc1NC(=O)c1ccccc1NS(C)(=O)=O,9,0,0,96*,0.9,1
O=C(O)CCc1ccc(-c2ccc(Br)cc2)n1Cc1ccco1,26,-1,1.1,-8,0.7,0
COc1ccc(Cn2cc(F)c(=O)n(CCC(C)C)c2=O)cc1[N+](=O)[O-],20,2,0.7,34,0.8,-4
CCc1nc(SCc2nnc(-c3ccc(C)cc3)o2)c2c(C)c(C)sc2n1,.,9,.,.,.,-3
COc1ccc(/C=N/N=C2/NC(=O)C(c3ccccc3)(c3ccccc3)S2)cc1,5,2,0.2,82*,0.9,0
CC1CCC2(CC1)Nc1ccccc1C(=O)N2c1ccccc1 (configuration not stated),37,-14,0.5,48,0.6,9
CCOC(=O)N1CCC(N2C(=O)c3ccccc3C2Nc2c(C)cccc2C)CC1 (configuration not stated),95*,6,0.1,94*,0,-8
COc1cc(C)c(CNc2cccc(C)c2)cc1C,93*,1,0.3,71*,0.1,-4
Cc1ccc(-c2csc3nnc(SCC(=O)NCc4ccc5c(c4)OCO5)n23)cc1,26,-12,0.6,44,0.7,10
CCSc1nnc(NC(=O)c2cc(C)on2)s1,1,-6,0.4,58*,1,6
